Assay results reported in the supplement of paper PMC10849652.
About 7,900 targets were measured; listed, in parts, are those with a hit and a random draw of the rest. About 0.6% of all pairs of compound and target were hits.

Key:
Experiment in all cases: log2 fold change, soluble protein after heating vs DMSO (PISA); higher = thermal stabilisation; K562 cells, 10 uM, 30 min; active = over 0.2 and 3.5 SD of the protein, either way, in both replicates (recomputed)
erlotinib = compound: C#Cc1cccc(Nc2ncnc3cc(OCCOC)c(OCCOC)cc23)c1 [erlotinib]
Outline: (§1)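 K562 cells at 2×10^6 cells/mL were treated with 10 μM compound for 30 min. Aliquots were heated for 3 min across 48°C-58°C, pooled, and extracted in PBS with 0.5% NP-40 at 4°C; soluble protein was the supernatant after 21,000xg for 90 min. Soluble protein was quantified by TMTpro 16plex LC-MS/MS with channel sums equalised, and reported as log2 fold change in thermal stability against DMSO controls, with values from duplicates.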

[1] = compound: C/C(=N\NC(=O)C1=CC(=CC=C1)S(=O)(=O)N2CCOCC2)/C3=C(C=CC(=C3)Cl)O
Outline: as §1

[2] = compound: C1=CC(=C(C=C1Cl)C2=NC3=NC=CN=C3C(=N2)NC4=CC=NC=C4)F
Outline: as §1

[3] = compound: C1=CC(=CC=C1C2=NC3=C(N2)C=C(C=C3)C(=O)N)OC4=CC=C(C=C4)Cl
Outline: as §1

[4] = compound: C1=CC2=C(C=CC(=C2)/C=C\3/C(=O)NC(=NCC4=CC=CS4)S3)N=C1
Outline: as §1

[5] = compound: C1=CC2=NC=CN=C2C=C1/C=C/3\C(=O)NC(=O)S3
Outline: as §1

[6] = compound: C1=CC=C(C=C1)C2=NC(=C(N2)C3=CC=NC=C3)C4=CC(=C(C=C4)Cl)O
Outline: as §1

[7] = compound: C1=CC=C2C(=C1)C3=NNC4=CC=CC(=C43)C2=O
Outline: as §1

[8] = compound: C1CCN(C1)C(=O)NC2=CC=CC(=C2)NC3=NC=C(C(=N3)NCCC4=CN=CN4)Br
Outline: as §1

[9] = compound: C1CN(CCC1(CC2=CC=C(C=C2)Cl)N)C3=NC=NC4=C3C=CN4
Outline: as §1

Measured: log2 fold change

MRPS16 (UniProt Q9Y3D3)
inactive: erlotinib -0.126 | [1] 0 | [2] -0.025 | [3] 0.159 | [4] 0.014 | [5] 0.079 | [6] 0.117 | [7] 0.044 | [8] -0.085 | [9] -0.097

NFX1 (UniProt Q12986)
inactive: erlotinib 0.065 | [1] -0.024 | [2] -0.26 | [3] 0.058 | [4] 0.042 | [5] -0.069 | [6] -0.039 | [7] -0.107 | [8] 0.014 | [9] 0.048

NPC1 (UniProt O15118)
Sequence of UniProt O15118 (O15118 whole entry, looked up): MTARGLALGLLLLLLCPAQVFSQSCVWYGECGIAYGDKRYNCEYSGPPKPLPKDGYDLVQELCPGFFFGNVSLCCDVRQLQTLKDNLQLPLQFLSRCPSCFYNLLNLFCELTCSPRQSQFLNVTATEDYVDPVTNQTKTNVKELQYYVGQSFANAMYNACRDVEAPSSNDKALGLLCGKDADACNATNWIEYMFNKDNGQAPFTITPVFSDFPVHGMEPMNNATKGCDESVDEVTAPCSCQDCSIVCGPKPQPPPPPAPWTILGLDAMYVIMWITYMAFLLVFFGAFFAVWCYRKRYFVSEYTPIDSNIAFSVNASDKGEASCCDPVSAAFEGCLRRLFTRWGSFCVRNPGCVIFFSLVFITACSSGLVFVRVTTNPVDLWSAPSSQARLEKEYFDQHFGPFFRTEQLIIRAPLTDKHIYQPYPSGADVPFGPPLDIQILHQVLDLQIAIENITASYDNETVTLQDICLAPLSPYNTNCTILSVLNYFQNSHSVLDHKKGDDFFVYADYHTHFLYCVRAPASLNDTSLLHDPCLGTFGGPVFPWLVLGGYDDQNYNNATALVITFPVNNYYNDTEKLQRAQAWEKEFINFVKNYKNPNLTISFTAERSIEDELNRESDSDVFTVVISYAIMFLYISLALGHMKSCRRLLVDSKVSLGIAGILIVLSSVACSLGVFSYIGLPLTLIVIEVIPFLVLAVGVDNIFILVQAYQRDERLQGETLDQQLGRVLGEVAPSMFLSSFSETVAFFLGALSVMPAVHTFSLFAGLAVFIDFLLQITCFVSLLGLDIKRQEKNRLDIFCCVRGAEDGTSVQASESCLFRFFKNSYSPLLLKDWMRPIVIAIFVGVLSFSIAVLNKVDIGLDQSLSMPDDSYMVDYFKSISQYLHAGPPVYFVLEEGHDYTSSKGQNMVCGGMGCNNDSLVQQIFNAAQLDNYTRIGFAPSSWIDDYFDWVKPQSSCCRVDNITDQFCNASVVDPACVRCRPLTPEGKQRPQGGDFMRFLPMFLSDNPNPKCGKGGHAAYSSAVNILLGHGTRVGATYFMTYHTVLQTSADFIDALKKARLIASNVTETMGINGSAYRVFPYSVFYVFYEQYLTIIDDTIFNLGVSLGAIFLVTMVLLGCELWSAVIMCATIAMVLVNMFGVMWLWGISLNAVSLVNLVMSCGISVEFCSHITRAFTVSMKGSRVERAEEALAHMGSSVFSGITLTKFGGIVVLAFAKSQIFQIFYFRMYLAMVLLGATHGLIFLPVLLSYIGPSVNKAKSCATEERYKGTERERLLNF
inactive: erlotinib 0.027 | [1] -0.033 | [2] -0.004 | [3] 0.025 | [4] -0.01 | [5] 0.028 | [6] 0.011 | [7] -0.027 | [8] 0.058 | [9] 0.069

MRPS21 (UniProt P82921)
inactive: erlotinib 0.014 | [1] -0.04 | [2] -0.096 | [3] 0.042 | [4] -0.241 | [5] -0.138 | [6] -0.019 | [7] 0.297 | [8] -0.091 | [9] -0.07

NOSIP (UniProt Q9Y314)
inactive: erlotinib 0.062 | [1] 0.16 | [2] 0.049 | [3] -0.05 | [4] -0.041 | [5] 0.039 | [6] -0.033 | [7] -0.03 | [8] -0.234 | [9] -0.249

NUP205 (UniProt Q92621)
inactive: erlotinib 0.047 | [1] 0.131 | [2] -0.1 | [3] -0.031 | [4] 0.068 | [5] 0 | [6] 0.016 | [7] -0.146 | [8] -0.063 | [9] -0.017

NOL11 (UniProt Q9H8H0)
inactive: erlotinib -0.019 | [1] -0.065 | [2] 0.015 | [3] -0.007 | [4] -0.038 | [5] 0.042 | [6] 0.027 | [7] -0.005 | [8] -0.014 | [9] 0.079

MYL12B (UniProt O14950)
inactive: erlotinib 0.016 | [1] 0.091 | [2] 0.02 | [3] 0.006 | [4] -0.072 | [5] -0.019 | [6] 0.157 | [7] 0.023 | [8] -0.045 | [9] 0.005

NBN (UniProt O60934)
inactive: erlotinib 0.064 | [1] 0.087 | [2] 0.06 | [3] 0.033 | [4] 0.005 | [5] 0.028 | [6] 0.012 | [7] 0.002 | [8] -0.029 | [9] 0.037

NCAPD2 (UniProt Q15021)
inactive: erlotinib 0.029 | [1] 0.107 | [2] 0.005 | [3] -0.05 | [4] 0.024 | [5] 0.04 | [6] 0.013 | [7] 0.022 | [8] -0.001 | [9] -0.103

MXRA7 (UniProt P84157)
inactive: erlotinib -0.052 | [1] -0.109 | [2] -0.083 | [3] 0.047 | [4] -0.067 | [5] 0.018 | [6] -0.033 | [7] 0.037 | [8] -0.038 | [9] 0.013

MIS12 (UniProt Q9H081)
Sequence of UniProt Q9H081 (Q9H081 whole entry, looked up): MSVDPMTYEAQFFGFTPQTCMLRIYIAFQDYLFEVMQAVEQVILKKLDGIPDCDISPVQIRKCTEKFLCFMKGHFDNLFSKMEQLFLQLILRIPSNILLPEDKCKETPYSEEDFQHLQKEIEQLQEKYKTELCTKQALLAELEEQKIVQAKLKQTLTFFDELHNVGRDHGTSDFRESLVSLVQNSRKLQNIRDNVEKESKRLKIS
inactive: erlotinib 0.103 | [1] 0.083 | [2] 0.012 | [3] 0.002 | [4] 0.107 | [5] 0.052 | [6] -0.063 | [7] -0.018 | [8] -0.16 | [9] -0.016

MRPL46 (UniProt Q9H2W6)
inactive: erlotinib -0.025 | [1] -0.008 | [2] 0 | [3] 0.011 | [4] -0.054 | [5] -0.001 | [6] 0.046 | [7] 0.164 | [8] -0.031 | [9] -0.075

MON2 isoform 5 (UniProt Q7Z3U7)
Sequence of UniProt Q7Z3U7 (Q7Z3U7 whole entry, looked up): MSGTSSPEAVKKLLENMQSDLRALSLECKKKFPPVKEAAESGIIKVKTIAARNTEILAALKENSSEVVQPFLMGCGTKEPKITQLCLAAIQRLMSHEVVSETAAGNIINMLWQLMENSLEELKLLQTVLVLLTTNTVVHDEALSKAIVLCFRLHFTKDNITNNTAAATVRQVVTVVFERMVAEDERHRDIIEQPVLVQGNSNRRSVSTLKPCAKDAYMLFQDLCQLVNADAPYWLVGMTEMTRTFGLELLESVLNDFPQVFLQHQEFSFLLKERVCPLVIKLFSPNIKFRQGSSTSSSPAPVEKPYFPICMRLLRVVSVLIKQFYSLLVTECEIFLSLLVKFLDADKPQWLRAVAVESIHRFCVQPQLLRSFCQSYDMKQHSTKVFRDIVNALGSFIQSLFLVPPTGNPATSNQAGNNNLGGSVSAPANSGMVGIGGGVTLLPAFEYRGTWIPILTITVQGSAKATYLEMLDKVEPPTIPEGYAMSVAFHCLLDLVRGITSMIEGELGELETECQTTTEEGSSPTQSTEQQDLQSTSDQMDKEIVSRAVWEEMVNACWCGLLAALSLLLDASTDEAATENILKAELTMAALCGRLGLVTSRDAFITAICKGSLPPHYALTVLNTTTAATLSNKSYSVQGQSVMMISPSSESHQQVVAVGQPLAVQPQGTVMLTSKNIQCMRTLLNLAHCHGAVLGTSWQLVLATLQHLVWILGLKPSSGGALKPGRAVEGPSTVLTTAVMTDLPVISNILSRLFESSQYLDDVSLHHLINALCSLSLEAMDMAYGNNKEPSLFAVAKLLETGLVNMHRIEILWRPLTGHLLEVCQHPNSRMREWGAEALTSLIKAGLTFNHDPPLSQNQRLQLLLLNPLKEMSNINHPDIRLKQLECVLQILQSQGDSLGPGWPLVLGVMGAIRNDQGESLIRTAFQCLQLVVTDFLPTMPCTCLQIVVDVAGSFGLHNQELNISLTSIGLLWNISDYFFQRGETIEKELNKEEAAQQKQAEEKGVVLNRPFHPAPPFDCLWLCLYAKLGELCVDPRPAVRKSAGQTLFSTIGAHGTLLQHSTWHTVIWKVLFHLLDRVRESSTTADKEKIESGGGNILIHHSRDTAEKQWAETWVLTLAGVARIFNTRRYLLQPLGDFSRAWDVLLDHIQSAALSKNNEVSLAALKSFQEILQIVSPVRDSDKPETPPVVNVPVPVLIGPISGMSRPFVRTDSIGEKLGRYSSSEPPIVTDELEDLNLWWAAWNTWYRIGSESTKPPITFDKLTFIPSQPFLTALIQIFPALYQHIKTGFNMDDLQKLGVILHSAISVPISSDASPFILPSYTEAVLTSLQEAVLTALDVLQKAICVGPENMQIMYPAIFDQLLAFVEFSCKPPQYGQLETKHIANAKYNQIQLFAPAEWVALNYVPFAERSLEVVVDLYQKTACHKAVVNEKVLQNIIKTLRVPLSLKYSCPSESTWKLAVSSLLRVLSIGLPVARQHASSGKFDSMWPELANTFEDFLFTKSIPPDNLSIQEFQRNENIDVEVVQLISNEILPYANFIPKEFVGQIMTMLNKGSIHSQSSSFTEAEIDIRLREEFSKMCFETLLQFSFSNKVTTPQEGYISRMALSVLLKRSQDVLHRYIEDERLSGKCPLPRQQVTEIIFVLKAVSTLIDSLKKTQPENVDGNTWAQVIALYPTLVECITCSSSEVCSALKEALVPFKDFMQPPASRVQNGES
inactive: erlotinib 0.034 | [1] 0.034 | [2] 0.072 | [3] -0.019 | [4] 0.016 | [5] 0.015 | [6] 0.015 | [7] 0.007 | [8] -0.019 | [9] 0.004

OTUD6B (UniProt Q8N6M0)
inactive: erlotinib 0.053 | [1] 0.117 | [2] -0.103 | [3] 0.019 | [4] 0.142 | [5] 0.032 | [6] -0.001 | [7] 0.051 | [8] -0.014 | [9] -0.055

NUP107 (UniProt P57740)
inactive: erlotinib -0.05 | [1] 0.004 | [2] -0.128 | [3] 0.063 | [4] 0.04 | [5] 0.065 | [6] -0.037 | [7] -0.192 | [8] -0.145 | [9] -0.005

MOV10 (UniProt Q9HCE1)
inactive: erlotinib -0.103 | [1] -0.062 | [2] -0.242 | [3] 0.026 | [4] -0.002 | [5] 0.049 | [6] -0.049 | [7] -0.054 | [8] 0.04 | [9] -0.158

OTUD4 (UniProt Q01804)
inactive: erlotinib -0.032 | [1] -0.035 | [2] -0.137 | [3] 0.042 | [4] -0.033 | [5] -0.025 | [6] 0 | [7] 0.038 | [8] -0.011 | [9] 0.04

NUDT1 (UniProt P36639)
inactive: erlotinib 0.164 | [1] -0.018 | [2] 0.135 | [3] -0.068 | [4] 0 | [5] -0.032 | [6] 0.055 | [7] 0.187 | [8] -0.009
active: [9] 1.01

NUDT21 (UniProt O43809)
inactive: erlotinib -0.02 | [1] 0.07 | [2] -0.127 | [3] 0.047 | [4] -0.035 | [5] -0.015 | [6] -0.026 | [7] 0.008 | [8] 0.003 | [9] -0.089

NDUFS8 (UniProt O00217)
inactive: erlotinib 0.015 | [1] 0.045 | [2] 0.023 | [3] 0.033 | [4] 0.039 | [5] 0.027 | [6] 0.029 | [7] 0.007 | [8] 0.014 | [9] 0.035

NDUFA4 (UniProt O00483)
Sequence of UniProt O00483 (O00483 whole entry, looked up): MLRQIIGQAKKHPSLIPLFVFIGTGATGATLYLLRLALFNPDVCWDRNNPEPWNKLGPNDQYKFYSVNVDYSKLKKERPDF
inactive: erlotinib -0.134 | [1] 0.002 | [2] 0.258 | [3] 0.042 | [4] 0.047 | [5] 0.072 | [6] 0.038 | [7] 0.011 | [8] 0.086 | [9] -0.017

OAT (UniProt P04181)
inactive: erlotinib 0.063 | [1] 0.099 | [2] 0.045 | [3] -0.091 | [4] 0.042 | [5] -0.151 | [6] -0.183 | [7] -0.001 | [8] -0.037 | [9] -0.023

MRPS33 (UniProt Q9Y291)
inactive: erlotinib 0.023 | [1] -0.018 | [2] -0.129 | [3] 0.021 | [4] 0.019 | [5] 0.032 | [6] -0.043 | [7] 0.018 | [8] 0.026 | [9] -0.133

NRF1 isoform 4 (UniProt Q16656)
inactive: erlotinib 0.079 | [1] 0.012 | [2] -0.161 | [3] -0.028 | [4] 0.053 | [5] -0.001 | [6] -0.012 | [7] -0.116 | [8] -0.051 | [9] -0.003

OSTC (UniProt Q9NRP0)
Sequence of UniProt Q9NRP0 (Q9NRP0 whole entry, looked up): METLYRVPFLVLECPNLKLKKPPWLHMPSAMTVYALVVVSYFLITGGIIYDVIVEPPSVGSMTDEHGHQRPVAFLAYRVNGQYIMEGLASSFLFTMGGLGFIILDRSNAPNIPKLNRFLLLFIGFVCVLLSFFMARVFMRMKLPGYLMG
inactive: erlotinib 0.021 | [1] 0.024 | [2] 0.022 | [3] 0.017 | [4] 0.004 | [5] -0.001 | [6] 0.014 | [7] 0.048 | [8] -0.041 | [9] 0.088

NISCH (UniProt Q9Y2I1)
Sequence of UniProt Q9Y2I1 (Q9Y2I1 whole entry, looked up): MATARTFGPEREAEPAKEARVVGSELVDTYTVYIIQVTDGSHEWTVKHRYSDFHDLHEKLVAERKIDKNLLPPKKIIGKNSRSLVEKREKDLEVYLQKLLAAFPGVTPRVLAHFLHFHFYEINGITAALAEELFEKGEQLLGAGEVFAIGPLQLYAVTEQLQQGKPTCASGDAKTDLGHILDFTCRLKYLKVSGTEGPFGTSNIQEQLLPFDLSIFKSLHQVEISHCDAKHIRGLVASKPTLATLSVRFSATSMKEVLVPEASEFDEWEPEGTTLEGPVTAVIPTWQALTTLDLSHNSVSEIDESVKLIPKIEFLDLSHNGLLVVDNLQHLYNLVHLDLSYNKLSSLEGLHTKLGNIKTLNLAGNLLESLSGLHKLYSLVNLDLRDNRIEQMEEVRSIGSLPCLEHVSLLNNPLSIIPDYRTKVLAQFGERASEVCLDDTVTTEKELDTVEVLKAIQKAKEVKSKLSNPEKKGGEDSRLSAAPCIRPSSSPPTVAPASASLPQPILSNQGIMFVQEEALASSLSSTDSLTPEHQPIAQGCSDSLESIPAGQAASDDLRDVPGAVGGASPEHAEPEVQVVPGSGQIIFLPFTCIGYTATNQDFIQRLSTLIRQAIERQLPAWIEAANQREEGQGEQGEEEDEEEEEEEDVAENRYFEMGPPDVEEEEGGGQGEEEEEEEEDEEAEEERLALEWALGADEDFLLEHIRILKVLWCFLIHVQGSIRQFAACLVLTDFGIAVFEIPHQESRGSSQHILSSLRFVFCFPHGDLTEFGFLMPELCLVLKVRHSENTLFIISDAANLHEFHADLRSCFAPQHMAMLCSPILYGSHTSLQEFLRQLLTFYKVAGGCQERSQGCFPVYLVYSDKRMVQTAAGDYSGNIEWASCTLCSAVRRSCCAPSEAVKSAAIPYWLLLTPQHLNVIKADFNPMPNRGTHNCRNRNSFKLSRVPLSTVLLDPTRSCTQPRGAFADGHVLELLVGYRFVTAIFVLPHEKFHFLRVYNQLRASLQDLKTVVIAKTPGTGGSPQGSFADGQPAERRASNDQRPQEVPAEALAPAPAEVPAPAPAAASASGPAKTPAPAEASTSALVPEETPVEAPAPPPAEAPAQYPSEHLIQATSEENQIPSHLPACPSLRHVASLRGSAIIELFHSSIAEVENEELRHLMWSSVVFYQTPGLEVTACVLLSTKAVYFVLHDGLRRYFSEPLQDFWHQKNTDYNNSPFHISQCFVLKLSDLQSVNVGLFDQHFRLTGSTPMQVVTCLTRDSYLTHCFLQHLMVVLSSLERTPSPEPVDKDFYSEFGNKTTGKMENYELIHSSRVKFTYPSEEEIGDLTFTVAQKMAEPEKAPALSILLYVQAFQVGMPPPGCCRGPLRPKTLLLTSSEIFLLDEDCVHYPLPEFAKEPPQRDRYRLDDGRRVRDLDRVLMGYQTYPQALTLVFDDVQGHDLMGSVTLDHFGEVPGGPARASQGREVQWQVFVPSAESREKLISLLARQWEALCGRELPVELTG
inactive: erlotinib 0.141 | [1] 0.1 | [2] -0.083 | [3] 0.026 | [4] 0.089 | [5] 0.068 | [6] 0.044 | [7] -0.144 | [8] 0.039 | [9] -0.032

PAFAH1B3 (UniProt Q15102)
inactive: erlotinib 0.028 | [1] 0.091 | [2] 0.029 | [3] 0.017 | [4] 0.148 | [5] -0.038 | [6] 0.085 | [7] 0.061 | [8] -0.058 | [9] 0.032

OSBPL8 (UniProt Q9BZF1)
inactive: erlotinib 0.243 | [1] 0.156 | [2] -0.212 | [3] 0.021 | [4] 0.005 | [5] -0.028 | [6] 0.077 | [7] -0.005 | [8] -0.048 | [9] -0.085

MORC3 (UniProt Q14149)
inactive: erlotinib 0.022 | [1] 0.084 | [2] 0.171 | [3] 0.035 | [4] -0.024 | [5] 0.068 | [6] 0.012 | [7] 0.014 | [8] -0.026 | [9] -0.162
